Experimental findings from PubChem BioAssay (NCI) are described below.

This is part of a sample that, as a whole, favours compounds with a hit. Of some 83,000 tested, about 20% had one in any assay.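 Interpretation: 100, growth as untreated; towards 0, rising growth inhibition; 0, no net growth; 0 to -100, cell death. Compounds scoring below 10 were considered active.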 Unmarked numbers belong to inactive results. Calls of active or inactive are those of the source.

The subject of one experiment is MDA-MB-231 breast. As to the kind of experiment: NCI-60 one-dose screen, 48 h (100 = growth as untreated, 0 = no growth, -100 = all killed). The following applies: 10 µM.
With `O=C(Nc1ccc(I)cc1F)c1cc(-c2ccc(F)cc2F)ccc1O`, the growth was -1.69% (active).
Still for that read-out and setting: to `CN1CCN(c2ccc(C(=O)/C=C/c3ccc(C#N)cc3)cc2)CC1` belongs 65.8%; to `Cc1ccc([N+](=O)[O-])c(C(=O)Nc2ccc(-c3ccc4c(c3)NC(=O)/C4=C\c3ccc[nH]3)cc2)c1`, 55.1%; to `CN1CCO/C1=C(/NC(=O)c1ccc(Cl)cc1)[P+](c1ccccc1)(c1ccccc1)c1ccccc1`, 61.8%.
Take `CNCc1cccc2c1OCCCCCC[C@@](C)(O)CC1(CC1)S(=O)(=O)c1ccc(cc1)-c1cnc(N)c(n1)C(=O)N2`: the growth was -92.8% (active).
On the same count and under the same terms, to `Cc1cccc(NC(=O)CSc2nc3ccc(F)cc3c(=O)n2-c2ccc(Cl)cc2)c1C` belongs 51.8%.
As to `CC(=O)OC[C@@]1(C)C2CC[C@]3(C)C(CC=C4C5CC(C)(C)CC[C@]5(C(=O)Nc5ccccc5)CC[C@]43C)[C@@]2(C)C[C@@H](OC(C)=O)[C@@H]1OC(C)=O` (some centres undefined), the growth is 60.6%.
Same read-out and setting: in the case of `CC1=C2C(=C[C@@](C)(COCOCCCl)[C@@H]2O)C(=O)[C@](C)(O)C12CC2` it was -44.7% (active); in that of `CCN1CCN(Cc2ccc(NC(=O)c3cccc(-n4cc(-c5ccc(NC(C)=O)nc5)nn4)c3)cc2C(F)(F)F)CC1`, 75.8%; in that of `O=C(c1ccc(O)cc1)C1[C@H](c2ccc(Br)cc2)[C@@H](c2ccccc2)NC12C(=O)Nc1ccccc12` (some centres undefined), -40.8% (active).
On the same count and under the same terms, to `Nc1nnc(-c2c[nH]c3ccc(F)cc23)c(-c2c[nH]c3ncccc23)n1` belongs 39.1%; to `O=C(c1ccc(Cl)cc1)C1[C@H](c2ccccc2Br)[C@@H](c2ccccc2)NC12C(=O)Nc1ccc(Cl)cc12` (some centres undefined), 5.9% (active); to `Cc1ccc(NCC(=O)Nn2c(COc3ccccc3)nc3ccccc3c2=O)cc1`, 62%.
Still for that read-out and setting: to `NS(=O)(=O)c1ccc(N=Nc2c(O)n(CC(=O)Nc3ccccc3Br)c3ccccc23)cc1` belongs 11.2%; to `CN(C(=O)c1ccc(C(F)(F)F)cc1C(F)(F)F)c1sc2c(c1C#N)CCC(=O)C2`, 71.1%.
For `CC(C)(C)Nc1nc2cc(Cl)c(Cl)cc2nc1S(C)(=O)=O`, the growth was 26.7%.
For the compound `Cc1ccc(/C(N)=N/c2sc(-c3ccccc3)nc2-c2ccccc2)cc1`, the growth was 82.5%.
On the same count and under the same terms, to `O=c1cc(-c2ccccc2)oc2cc(OCCCNCc3ccccc3)cc(O)c12` belongs -43.1% (active).
The same measure, in the same setting: in the case of `CCOC(=O)C1NN(c2ccc(S(N)(=O)=O)cc2)c2nc3nc(-c4cccs4)cc(-c4cccs4)c3c(=O)n21` (centres undefined) it was 88.8%.
Regarding `N#Cc1c(NC(=O)c2ccc(C(F)(F)F)cc2)sc2c1CCC(O)=C2`, the growth was 13.5%.
As for `COc1ccc2[nH]cc(/C=N/Nc3ccc(Br)cn3)c2c1`, the growth is 6.27% (active).
As to `Cc1cc(C(F)(F)F)ccc1C(=O)Nc1sc2c(c1C#N)CCC(=O)C2`, the growth was -73.4% (active).
`Cc1ccc(F)cc1N/C=c1\s/c(=C(\C#N)C(=O)Nc2ccccc2)n(-c2ccccc2)c1=O`: the growth was 2.68% (active).
For the compound `CCCn1c(=O)c2[nH]c(-c3ccc(OCc4nc5ccc(C)cc5[nH]4)cc3)nc2n(CCC)c1=O`, the growth was -50.7% (active).
For `O=C(O)CCCCCCCCCCN1C(=O)/C(=C/c2cnc(-c3ccccc3)s2)SC1=S`, the growth is 100%.
Same read-out and setting: to `O=C1NC(=NC2CCCCCC2)N/C1=C\c1ccc2ncoc2c1` belongs 50.9%; to `COc1ccc2[nH]c(=O)c(CSc3cccc(N)c3)cc2c1`, 72.7%; to `O=C(c1ccc(Cl)cc1)C1[C@H](c2ccc(Br)cc2)[C@@H](c2ccccc2)NC12C(=O)Nc1ccc(Cl)cc12` (some centres undefined), -95.3% (active).
Still for that read-out and setting: to `C=CC(=O)Nc1ccc(C(=O)/C=C/c2ccc(N(C)CCF)cc2)c(O)c1` belongs 17%.
On the same count and under the same terms, in the case of `COc1cccc(/C=C2\N=C(C)N(CCc3ccc(S(N)(=O)=O)cc3)C2=O)c1` it was 104%.
Regarding `N#Cc1c(NC(=O)c2ccc(C(F)(F)F)cc2)sc2c1CCC(=O)C2`, the growth is -84.4% (active).
As to `COc1cc2oc(-c3cccc(C(=O)Nc4ccc(Cl)cc4)c3)cc(=O)c2c(OCCNC(=O)CNC(=O)OC(C)(C)C)c1OC`, the growth is 30.1%.
Same read-out and setting: in the case of `Cc1ccc(C(=O)NNC(=O)CSc2nc3ccccc3c(=O)[nH]2)cc1` it was 91.1%.
As for `Brc1ccc(/C=N/Nc2ncnc3sc4c(c23)CCN(Cc2ccccc2)C4)cc1`, the growth is 22.1%.
Still for that read-out and setting: to `Cc1cc2nc3c4ccccc4n(CCO)c3nc2cc1C` belongs 18.5%; to `O=C1NC(=NC23CC4CC(CC(C4)C2)C3)N/C1=C\c1ccc2ncccc2n1`, -18.5% (active).
In the case of `CN1CCN(Cc2ccc(C(=O)Nc3cccc(Nc4ccc5cc(O)ccc5n4)c3)cc2C(F)(F)F)CC1`, the growth was -55% (active).

The test system of the next experiment is RXF 393 renal. The description is as above. The note with it: 10 µM.
With `O=C(Nc1ccc(I)cc1F)c1cc(-c2ccc(F)cc2F)ccc1O`, the growth was -9.21% (active).
As for `CN1CCN(c2ccc(C(=O)/C=C/c3ccc(C#N)cc3)cc2)CC1`, the growth is 63.9%.
For `Cc1ccc([N+](=O)[O-])c(C(=O)Nc2ccc(-c3ccc4c(c3)NC(=O)/C4=C\c3ccc[nH]3)cc2)c1`, the growth was 87.4%.
The same measure, in the same setting: in the case of `CNCc1cccc2c1OCCCCCC[C@@](C)(O)CC1(CC1)S(=O)(=O)c1ccc(cc1)-c1cnc(N)c(n1)C(=O)N2` it was -94.2% (active).
On the same count and under the same terms, to `Cc1cccc(NC(=O)CSc2nc3ccc(F)cc3c(=O)n2-c2ccc(Cl)cc2)c1C` belongs 18.8%.
With `CC(=O)OC[C@@]1(C)C2CC[C@]3(C)C(CC=C4C5CC(C)(C)CC[C@]5(C(=O)Nc5ccccc5)CC[C@]43C)[C@@]2(C)C[C@@H](OC(C)=O)[C@@H]1OC(C)=O` (some centres undefined), the growth was 64.2%.
Same read-out and setting: to `CC1=C2C(=C[C@@](C)(COCOCCCl)[C@@H]2O)C(=O)[C@](C)(O)C12CC2` belongs -78.4% (active).
On the same count and under the same terms, in the case of `CCN1CCN(Cc2ccc(NC(=O)c3cccc(-n4cc(-c5ccc(NC(C)=O)nc5)nn4)c3)cc2C(F)(F)F)CC1` it was 102%.
Same read-out and setting: in the case of `O=C(c1ccc(O)cc1)C1[C@H](c2ccc(Br)cc2)[C@@H](c2ccccc2)NC12C(=O)Nc1ccccc12` (some centres undefined) it was -16.4% (active).
As to `Nc1nnc(-c2c[nH]c3ccc(F)cc23)c(-c2c[nH]c3ncccc23)n1`, the growth was 82.8%.
Regarding `O=C(c1ccc(Cl)cc1)C1[C@H](c2ccccc2Br)[C@@H](c2ccccc2)NC12C(=O)Nc1ccc(Cl)cc12` (some centres undefined), the growth was -33.7% (active).
Still for that read-out and setting: in the case of `Cc1ccc(NCC(=O)Nn2c(COc3ccccc3)nc3ccccc3c2=O)cc1` it was 51.3%.
Consider `NS(=O)(=O)c1ccc(N=Nc2c(O)n(CC(=O)Nc3ccccc3Br)c3ccccc23)cc1`, for which the growth was 27.6%.
`CN(C(=O)c1ccc(C(F)(F)F)cc1C(F)(F)F)c1sc2c(c1C#N)CCC(=O)C2`: the growth is 7.86% (active).
The same measure, in the same setting: in the case of `CC(C)(C)Nc1nc2cc(Cl)c(Cl)cc2nc1S(C)(=O)=O` it was 6.24% (active); in that of `Cc1ccc(/C(N)=N/c2sc(-c3ccccc3)nc2-c2ccccc2)cc1`, 82.7%.
For `O=c1cc(-c2ccccc2)oc2cc(OCCCNCc3ccccc3)cc(O)c12`, the growth was -56.7% (active).
The same measure, in the same setting: in the case of `CCOC(=O)C1NN(c2ccc(S(N)(=O)=O)cc2)c2nc3nc(-c4cccs4)cc(-c4cccs4)c3c(=O)n21` (centres undefined) it was 51.6%.
As for `N#Cc1c(NC(=O)c2ccc(C(F)(F)F)cc2)sc2c1CCC(O)=C2`, the growth was 14.6%.
For the compound `Cc1cc(C(F)(F)F)ccc1C(=O)Nc1sc2c(c1C#N)CCC(=O)C2`, the growth is -64.9% (active).
Still for that read-out and setting: in the case of `Cc1ccc(F)cc1N/C=c1\s/c(=C(\C#N)C(=O)Nc2ccccc2)n(-c2ccccc2)c1=O` it was 6.54% (active); in that of `O=C(O)CCCCCCCCCCN1C(=O)/C(=C/c2cnc(-c3ccccc3)s2)SC1=S`, 116%; in that of `O=C1NC(=NC2CCCCCC2)N/C1=C\c1ccc2ncoc2c1`, -8.82% (active).
On the same count and under the same terms, to `COc1ccc2[nH]c(=O)c(CSc3cccc(N)c3)cc2c1` belongs 84.8%; to `O=C(c1ccc(Cl)cc1)C1[C@H](c2ccc(Br)cc2)[C@@H](c2ccccc2)NC12C(=O)Nc1ccc(Cl)cc12` (some centres undefined), -88.8% (active); to `C=CC(=O)Nc1ccc(C(=O)/C=C/c2ccc(N(C)CCF)cc2)c(O)c1`, -82.4% (active).
On the same count and under the same terms, to `COc1cccc(/C=C2\N=C(C)N(CCc3ccc(S(N)(=O)=O)cc3)C2=O)c1` belongs 121%.
As to `COc1cc2oc(-c3cccc(C(=O)Nc4ccc(Cl)cc4)c3)cc(=O)c2c(OCCNC(=O)CNC(=O)OC(C)(C)C)c1OC`, the growth was -17.7% (active).
As to `Brc1ccc(/C=N/Nc2ncnc3sc4c(c23)CCN(Cc2ccccc2)C4)cc1`, the growth is 66.7%.
On the same count and under the same terms, to `Cc1cc2nc3c4ccccc4n(CCO)c3nc2cc1C` belongs 38.6%; to `O=C1NC(=NC23CC4CC(CC(C4)C2)C3)N/C1=C\c1ccc2ncccc2n1`, -78.1% (active); to `CN1CCN(Cc2ccc(C(=O)Nc3cccc(Nc4ccc5cc(O)ccc5n4)c3)cc2C(F)(F)F)CC1`, -87.8% (active).
